The source of these data is PubChem BioAssay (NCI).

Among the test systems are K-562 leukemia; MALME-3M melanoma; MDA-MB-231 breast; RXF 393 renal; SF-268 CNS; SF-295 CNS; SF-539 CNS; UACC-257 melanoma; M14 melanoma; HCT-15 colon; HT29 colon; SNB-75 CNS; SNB-19 CNS; U251 CNS; PC-3 prostate; SK-MEL-5 melanoma; UACC-62 melanoma; LOX IMVI melanoma; SK-MEL-28 melanoma; SK-MEL-2 melanoma.
Assay in all cases: NCI-60 one-dose screen, 48 h (100 = growth as untreated, 0 = no growth, -100 = all killed)
What all share (conditions): 10 µM

This is part of a sample that, as a whole, favours compounds with a hit. Of some 83,000 tested, about 20% had one in any assay.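 96-well plates, one dose, 48 hours. Percent growth reported; active if below 10.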 A number with no mark means an inactive call. The source made the active and inactive calls.

For the molecule `CCCCCCN1C(=O)C2=C(c3ccc(Cl)cc3)Nc3c(c(C)nn3-c3ccccc3)C2c2ccccc21` (stereo not given), the growth is 85.3% in the test with K-562 leukemia; 90.9% in the test on MALME-3M melanoma; 103% in the test on MDA-MB-231 breast; 83.7% in the test with RXF 393 renal; 103% in the test with SF-268 CNS; 92.4% in the test on SF-295 CNS. Besides, the growth in the test on SF-539 CNS was 105%; with UACC-257 melanoma, 90.7%; in the test with M14 melanoma it was 103%; with HCT-15 colon, 93.4%; in the test on HT29 colon, 98.1%; in the test with SNB-75 CNS, 83.6%. For the same molecule, the growth is 89.4% with SNB-19 CNS; 87.8% in the test with U251 CNS; 76.7% with PC-3 prostate; 92.7% in the test with SK-MEL-5 melanoma; 94.8% with UACC-62 melanoma; 94.6% in the test with LOX IMVI melanoma. In addition, the growth is 96.4% in the test on SK-MEL-28 melanoma and 91.1% in the test on SK-MEL-2 melanoma.
For `C(CCCC1=NCCO1)CCCC1=NCCO1`, the growth is 110% in the test with K-562 leukemia; 106% in the test with MALME-3M melanoma; 104% in the test on MDA-MB-231 breast; 95.6% in the test on RXF 393 renal; 104% in the test on SF-268 CNS; 101% in the test with SF-295 CNS. In addition, the growth in the test with SF-539 CNS was 101%; in the test with UACC-257 melanoma it was 104%; with M14 melanoma, 109%; with HCT-15 colon, 99.3%; in the test with HT29 colon it was 118%; in the test on SNB-75 CNS, 77.5%. In addition, the growth with SNB-19 CNS was 97.8%; in the test with U251 CNS it was 97.9%; in the test on PC-3 prostate, 98%; with SK-MEL-5 melanoma, 99.7%; in the test on UACC-62 melanoma, 93%; in the test on LOX IMVI melanoma, 94%. The figures for the growth in the test with SK-MEL-28 melanoma and in the test on SK-MEL-2 melanoma were 95.4% and 98.3%, respectively.
`CCCCC(CCCCCC(CCCC)NCc1ccc2c(c1)OCO2)NCc1ccc2c(c1)OCO2` (stereo not given): the growth is -72.3% (active) in the test on K-562 leukemia; -69.3% (active) with MALME-3M melanoma; -86% (active) in the test with MDA-MB-231 breast; -93.3% (active) in the test on RXF 393 renal; -96.8% (active) in the test with SF-268 CNS; -79.7% (active) in the test with SF-295 CNS. The growth in the test on SF-539 CNS is -100% (active); with UACC-257 melanoma, -86.9% (active); in the test on M14 melanoma, -100% (active); in the test with HCT-15 colon, -88% (active); in the test with HT29 colon it was -100% (active); in the test on SNB-75 CNS it was -100% (active). Further, the growth was -100% (active) in the test with SNB-19 CNS; -95.3% (active) in the test with U251 CNS; -100% (active) in the test with PC-3 prostate; -100% (active) with SK-MEL-5 melanoma; -95.4% (active) with UACC-62 melanoma; -96.8% (active) in the test on LOX IMVI melanoma. The growth is -100% (active) in the test on SK-MEL-28 melanoma and -87.2% (active) in the test with SK-MEL-2 melanoma.
Take `Cc1ccc(C(=O)N2C/C(=C/c3ccccc3)C(=O)/C(=C/c3ccccc3)C2)cc1`: the growth is 5.67% (active) in the test with K-562 leukemia; 60.3% in the test with MALME-3M melanoma; 53.4% with MDA-MB-231 breast; 31.3% with RXF 393 renal; 66.4% with SF-268 CNS; 56.1% in the test on SF-295 CNS. The growth in the test on SF-539 CNS was 87.2%; with UACC-257 melanoma, 80.1%; in the test on M14 melanoma, 18.2%; with HCT-15 colon, 24.5%; with HT29 colon, -17.9% (active); with SNB-75 CNS, 67.9%. Further, the growth in the test with SNB-19 CNS was 83%; with U251 CNS it was 47%; in the test with PC-3 prostate it was 65.3%; with SK-MEL-5 melanoma it was 58.9%; with UACC-62 melanoma it was 76.9%; with LOX IMVI melanoma, -24.5% (active). The results for the growth in the test with SK-MEL-28 melanoma and with SK-MEL-2 melanoma were 79.8% and 80.2%, respectively.
Regarding `Cc1ccc(NC(=O)Nc2c(Cl)cccc2Cl)cn1`, the growth in the test on K-562 leukemia is 47.7%; in the test on MALME-3M melanoma, 109%; in the test with MDA-MB-231 breast, 95.4%; with RXF 393 renal, 77.3%; in the test on SF-268 CNS it was 116%; with SF-295 CNS it was 117%. Besides, the growth with SF-539 CNS was 97.7%; with UACC-257 melanoma, 99.6%; in the test with M14 melanoma, 96.1%; in the test on HCT-15 colon, 100%; in the test on HT29 colon, 130%; in the test with SNB-75 CNS, 92.1%. Also, the growth in the test on SNB-19 CNS was 102%; in the test with U251 CNS, 89.8%; with PC-3 prostate it was 83.8%; in the test on SK-MEL-5 melanoma, 87.1%; in the test with UACC-62 melanoma, 78.7%; in the test on LOX IMVI melanoma, 101%. The growth was 130% in the test with SK-MEL-28 melanoma and 91.4% in the test with SK-MEL-2 melanoma.
As to `COc1cc(-c2cc(/C=C3\C(=O)Nc4ccccc43)[nH]n2)cc(OC)c1OC`, the growth in the test on K-562 leukemia was 31.7%; in the test on MALME-3M melanoma, 1.21% (active); with MDA-MB-231 breast, 49.9%; with RXF 393 renal, 79.3%; in the test on SF-268 CNS it was 74.8%; with SF-295 CNS, 70.6%. For the same molecule, the growth in the test with SF-539 CNS is 67.8%; with UACC-257 melanoma, 23%; in the test with M14 melanoma, 32.8%; in the test with HCT-15 colon it was 36.9%; in the test with HT29 colon it was 55.7%; with SNB-75 CNS, 44.5%. The growth with SNB-19 CNS was 65.8%; in the test on U251 CNS it was 56.1%; in the test with PC-3 prostate, 19%; in the test with SK-MEL-5 melanoma, -57% (active); in the test with UACC-62 melanoma, -11.1% (active); with LOX IMVI melanoma, 38.6%. The growth with SK-MEL-28 melanoma was 59.8%; in the test with SK-MEL-2 melanoma, 27.5%.
Regarding `CSc1nc(=O)n(Cc2ccc(Cl)cc2)c(=O)[nH]1`, the growth in the test on K-562 leukemia was 96.1%; in the test on MALME-3M melanoma, 105%; in the test on MDA-MB-231 breast, 104%; in the test with RXF 393 renal, 115%; with SF-268 CNS, 102%; in the test with SF-295 CNS, 146%. The growth in the test with SF-539 CNS was 101%; in the test with UACC-257 melanoma, 102%; with M14 melanoma, 106%; in the test with HCT-15 colon, 103%; with HT29 colon, 109%; in the test on SNB-75 CNS, 74.6%. The growth is 108% in the test with SNB-19 CNS; 94.6% in the test with U251 CNS; 101% in the test on PC-3 prostate; 110% in the test on SK-MEL-5 melanoma; 112% in the test on UACC-62 melanoma; 96.8% in the test with LOX IMVI melanoma. Moreover, the growth in the test with SK-MEL-28 melanoma was 107%; in the test on SK-MEL-2 melanoma, 116%.
With `O=C1/C(=C\c2ccc(F)cc2)CN(C(=O)c2ccc([N+](=O)[O-])cc2)C/C1=C\c1ccc(F)cc1`, the growth is 1.96% (active) in the test with K-562 leukemia; 40.5% in the test on MALME-3M melanoma; 0.131% (active) in the test with MDA-MB-231 breast; -2.85% (active) in the test with RXF 393 renal; 29.2% with SF-268 CNS; 10.4% in the test with SF-295 CNS. For the same molecule, the growth in the test on SF-539 CNS is 58%; with UACC-257 melanoma, 67%; in the test on M14 melanoma it was 2.02% (active); in the test on HCT-15 colon it was 7.31% (active); in the test on HT29 colon it was -56.9% (active); in the test on SNB-75 CNS it was 56.7%. Besides, the growth in the test with SNB-19 CNS is 67.5%; with U251 CNS, 9.03% (active); in the test with PC-3 prostate it was 28.6%; in the test on SK-MEL-5 melanoma it was 45.7%; with UACC-62 melanoma it was 40.3%; in the test with LOX IMVI melanoma, -53.3% (active). For the same molecule, the growth with SK-MEL-28 melanoma is 65.1%; in the test on SK-MEL-2 melanoma it was 74.5%.
